# Shown are actives, neighbours in structure and some others; about 1.1% of the full set was active somewhere.
# OPRM1-OPRD1 ag – agonists of human mu-delta opioid receptor heterodimerization; cells, OPRM1-OPRD1 heterodimerization, luminescence; activation, % at 9.3 µM; P35372+P41143; 340,000 tested, 0.3% active; AID 504326; in the data active = activation above about 18%;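 note: 0% = vehicle-treated cells and 100% = reference agonist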
# HTR5A ag ctr – counter-screen for OPRM1-OPRD1 agonists: human HTR5A agonism; P47898; HTR5A agonist assay, luminescence, cell-based; activation, % at 9.3 µM; 340,000 tested, 0.61% active; in the data active = activation mostly above about 9.5%, no sharp cut-off; inactive = mostly below about 7.6%;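 note: 0% = cells with vehicle only and 100% = reference agonist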
# Target sequence (P47898 whole entry, looked up): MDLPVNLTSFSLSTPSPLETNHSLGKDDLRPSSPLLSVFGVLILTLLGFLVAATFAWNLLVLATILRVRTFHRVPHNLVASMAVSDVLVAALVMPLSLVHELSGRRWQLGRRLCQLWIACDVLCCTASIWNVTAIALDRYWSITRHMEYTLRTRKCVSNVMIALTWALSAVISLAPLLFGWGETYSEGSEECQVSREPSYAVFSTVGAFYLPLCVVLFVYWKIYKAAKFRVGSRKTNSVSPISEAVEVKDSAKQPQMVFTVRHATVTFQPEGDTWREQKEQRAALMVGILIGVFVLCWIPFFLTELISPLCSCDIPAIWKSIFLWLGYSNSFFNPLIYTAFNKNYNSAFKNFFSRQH
# HTR5A inv ag – inverse agonist of human HTR5A in OPRM1-OPRD1 counter-screen | HTR5A cell line, luminescence, inverse agonism | inhibition, % at 9.3 µM | 340,000 tested, 0.083% active | AID 504634; in the data active = inhibition mostly above about 23%, no sharp cut-off; inactive = mostly below about 18%;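 note: 0% = cells with DMSO and 100% = no-cell wells with DMSO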
# MOR-DOR inv ag – inverse agonists of human mu-delta opioid receptor heterodimerization. cell-based MOR-DOR heterodimer luminescence, inverse agonism. inhibition, % at 9.3 µM. 340,000 tested, 0.21% active. AID 504357; in the data active = inhibition above about 22%, passing the limit was not always enough;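 note: 0% = cells with DMSO and 100% = wells without cells with DMSO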
# * marks the source's active call; other numbers are inactive results.
SMILES,OPRM1-OPRD1 ag,HTR5A ag ctr,HTR5A inv ag,MOR-DOR inv ag
COc1ccc(CNC(=S)Nc2ccc3nc(N4CCN(C)CC4)cc(C)c3c2)cc1,-1,5,-16,7
Cn1cccc1Cc1nnc(SCC(=O)NC2CCCC2)n1-c1ccc(F)cc1,-2,1,-4,12
CC(=O)N1CCN(C(=O)COC(=O)/C=C/c2ccc(C(F)(F)F)cc2)CC1,-3,14*,22,10
CC1CCCCC12NC(=O)N(CC(=O)N1CCN(Cc3ccc(C#N)cc3)CC1)C2=O (stereo not given),-2,-7,17,8
O=C(CCc1ccccc1)NC(NC(=S)Nc1ccc(Cl)cc1)C(Cl)(Cl)Cl (stereo not given),17,12*,-11,-94
COc1ccc(-n2nc(C(=O)NCC(=O)NCCCN3CC(C)CC(C)C3)c3ccccc3c2=O)cc1Cl (stereo not given),-3,-3,8,16
CCCCn1c(SCC(=O)Nc2sc3c(c2C(N)=O)CCC3)nnc1-c1ccccc1,2,14*,-25,-13
CC(=O)c1ccc(OCCCOc2cccc3cccnc23)cc1,-2,1,-4,11
COc1cccc(C=NNC(=O)c2ccncc2)c1O,0,8.5*,-30,3
COc1ccc(NC(=O)Nc2cccc(C(F)(F)F)c2)cn1,5,13*,-35,-24
CC(=O)Oc1ccc(/C(C)=N/N2CCN(Cc3ccc(C)cc3)CC2)cc1,-1,9.8*,-36,7
CCOC(=O)C1CCCN(C2=NC(=O)/C(=C/c3ccc(N(C)C)cc3)S2)C1 (stereo not given),-3,-2,6,12
CCC(C)[C@H](NC(=O)NCc1ccc(S(N)(=O)=O)cc1)C(=O)O (stereo not given in full),0,2,-27,2
OCCc1ccc(O)cc1,-3,10,-37,18
O=C(COC(=O)c1ccc([N+](=O)[O-])o1)NC1CCCc2ccccc21 (stereo not given),2,0,-1,-10
Cc1cc(C(=O)NNC(=O)C(C)(C)Oc2ccc(Cl)cc2)c(C)o1,-4,1,-2,17
Cc1noc(C)c1C(=O)NNc1ccc(C(C)C)cc1,-5,0,5,23
COc1ccc2[nH]cc(CCNC(=S)NC3CCCC3)c2c1,-2,-2,24,9
COc1ccc(C2CC(=O)C(C3NCCc4ccccc43)=C(O)C2n2cncn2)cc1 (stereo not given),1,11*,-30,-3
O=C(Nc1ccc(F)cc1F)C1CCN(S(=O)(=O)c2cccnc2)CC1,-1,0,-4,6
O=C(COC(=O)CC1CCCC1)Nc1ccc(Cl)cc1,5,8,-2,-26
Fc1ccc(-[n+]2nc(Nc3ccccc3)sc2-c2c3ccccc3cc3ccccc23)cc1,10,17*,-15,-58
Cc1cccc2sc(N(CCCN(C)C)C(=O)c3ccc(S(=O)(=O)N4CCc5ccccc5C4)cc3)nc12,18,4,-13,-102
CCc1nc2oc3ccccc3c(=O)c2c(=O)n1CCOC,0,3,-22,1
O=C(CCl)N=c1sccn1Cc1cccc2ccccc12,74*,73*,-21,-396
SMILES,OPRM1-OPRD1 ag,HTR5A ag ctr,HTR5A inv ag,MOR-DOR inv ag
CCN(CC)CCNC(=O)c1ccc(NC(=O)c2cc(S(=O)(=O)N3CCCCC3)ccc2C)cc1,-1,12*,-31,8
Cc1cccc(NC(=O)c2cc(-c3cccnc3)nc3c(C)cccc23)n1,8,11*,-9,-45
CC(=O)c1cc(-c2ccccc2)n(CC(=O)N2CCCCC2)c1C,0,12*,-38,0
S=C(Nc1ccc(Cl)c(Cl)c1)NC1CCN(Cc2ccccc2)CC1,23*,12*,-23,-135
COc1ccccc1CC(NC(C)=O)C(=O)N1CCN(C(=O)c2cccs2)CC1 (stereo not given),-3,-2,10,12
COC(=O)c1c(NC(=O)CSc2ncn[nH]2)sc(C)c1C,1,13*,-32,-4
CC1CC(C)(C)CC2(C1)NC(=O)N(CC(=O)N1CCN(S(=O)(=O)c3cccs3)CC1)C2=O (stereo not given),-1,-11,26,5
Cc1[nH]nc2nc(SCC(=O)NCCC3=CCCCC3)n(-c3ccc(Br)cc3)c(=N)c12,25*,15*,-56,-124
O=C1CSC(=Nc2cccc([N+](=O)[O-])c2)N1,-3,7,-26,11
O=C(CCN1C(=O)/C(=C/c2ccccc2)SC1=S)NCCc1ccc(O)cc1,11,14*,-55,-61
COc1ccc(-c2nc(NC(=O)c3ccc(OCC(=O)Nc4ccc(F)cc4)c(OC)c3)sc2C)cc1,19*,15*,6,-102
COc1ccc(S(=O)(=O)N/N=C\c2ccc3c(c2)OCO3)cc1,0,7,-36,1
O=C(COc1cccc2ccccc12)Nc1cc(Cl)ccc1C(=O)O,-2,7,-27,14
CCOC(=O)c1c(C)[nH]c(C)c1S(=O)(=O)NCC1CCN(Cc2ccccc2OC)CC1,-1,0,-18,5
O=C(CSc1ccc(Cl)cc1)NN=C1CCCCCC1,2,12*,12,-11
Cc1cccc(-c2cc3nc(-c4ccccc4)cc(N4CCC5(CC4)OCCO5)n3n2)c1,1,12*,10,-4
Clc1ccc(CN2CCc3c([nH]c4ccccc34)C2)cc1Cl,10,14*,-52,-50
O=C(CSc1ccc2c(c1)OCCO2)Nc1ccc(Br)cn1,-1,11*,-19,7
O=C(NCCc1ccccc1)C(c1cccs1)N(C(=O)c1csnn1)C1CC1 (stereo not given),-2,-2,5,11
CCN(CC(=O)Nc1c(F)cccc1F)C(=O)CC1CCCC1,-3,11*,-29,17
CCN1CCN(C(=O)c2ccc3c(=O)n(C4CCCC4)c(=S)[nH]c3c2)CC1,-2,9.3*,12,9
COc1cc2ncnc(NCc3cccc(F)c3F)c2cc1OC,2,9.2*,-33,-9
COc1ccc(CNC(=O)c2ccc(Cl)c(S(=O)(=O)N3CCOCC3)c2)cc1OC,2,0,1,-10
C=CCn1c(O)c(N=NC(=O)CNC(=O)Cc2ccccc2)c2ccccc21,-3,11*,13,16
CCN1CCCC1CNC(=O)c1cc([N+](=O)[O-])c(N(C)C)cc1OC (stereo not given),-2,-3,11,10
SMILES,OPRM1-OPRD1 ag,HTR5A ag ctr,HTR5A inv ag,MOR-DOR inv ag
O=C(c1cccc(S(=O)(=O)Nc2ccc(F)cc2)c1)N1CCC1,-1,5,-13,5
c1ccc2c(c1)CC/C2=N/Nc1nc2ccccc2[nH]1,7,12*,-32,-31
O=C(Nc1cccc(Cl)c1)Nc1cc(S(=O)(=O)N2CCCCC2)ccc1Cl,2,1,-2,-13
COc1ccccc1NS(=O)(=O)c1ccc(OC)c(OC)c1,-1,10*,10,7
O=C(NCC(c1ccc(F)cc1)N1CCOCC1)c1cc(F)c(F)c(F)c1F (stereo not given),2,1,-2,-14
CCN(CC)CCCN(Cc1cc2cc3c(cc2[nH]c1=O)OCO3)C(=S)NC,1,11*,-40,-5

# Screening data as filed in PubChem BioAssay.
